E-sel TNF inh – blocks E-selectin expression induced by TNF alpha; inhibition, % at 2 µM; 120,000 tested, 0.71% active; AID 1246; HUVEC TNFa-induced E-selectin immunofluorescence, high content;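 active = inhibition above the batch mean plus 3 SD, and confirmed as a hit on visual image review, cut at about 43% in these data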;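 also: 0% = TNF-stimulated DMSO wells and 100% = unstimulated control wells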
cytoskel mod – alters cytoskeleton assembly in HUVEC cells; 91,000 tested, 0.18% active; inhibition, % at 2 µM; HUVEC TNFa F-actin phalloidin imaging, high content;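 active = inhibition above the batch mean plus 3 SD and confirmed as a hit by visual image inspection, cut at about 30% in these data, passing the limit was not always enough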
VCAM1 TNFa inh – reduces TNF alpha induced VCAM1 expression in HUVEC. inhibition, % at 2 µM. 95,000 tested, 0.48% active. AID 802. HUVEC TNFa-induced VCAM-1 immunofluorescence, high-content imaging;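 active = inhibition above the batch mean plus 3 SD, with images confirmed as a hit by eye, cut at about 37% in these data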;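 also: 0% = TNF-stimulated DMSO wells and 100% = unstimulated control wells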
S1P2 blocker – antagonists of human S1P2 receptor; inhibition, % at 5 µM; AID 736; cell-based S1P2 antagonist assay, inhibition at 5 uM; O95136; 97,000 tested, 0.21% active; in the data active = inhibition above about 45%;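 also: CRE beta-lactamase reporter cells expressing human S1P2 stimulated with S1P; 0% = agonist at EC80 alone and 100% = agonist plus reference antagonist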
Target sequence (O95136 whole entry, looked up): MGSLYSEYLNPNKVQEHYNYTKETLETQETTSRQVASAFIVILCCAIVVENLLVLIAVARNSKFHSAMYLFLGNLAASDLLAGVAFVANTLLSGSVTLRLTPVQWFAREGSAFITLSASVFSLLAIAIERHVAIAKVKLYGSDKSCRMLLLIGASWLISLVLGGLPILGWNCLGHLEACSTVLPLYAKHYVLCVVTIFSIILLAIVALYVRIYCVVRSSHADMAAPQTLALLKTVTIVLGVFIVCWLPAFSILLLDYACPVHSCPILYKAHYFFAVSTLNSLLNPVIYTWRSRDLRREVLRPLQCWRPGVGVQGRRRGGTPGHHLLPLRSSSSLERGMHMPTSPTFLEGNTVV
TNFa cytotox – HUVEC cytotoxicity counter-screen, TNF alpha stimulated. cell count reduction, % at 2 µM. HUVEC TNFalpha-stimulated, Hoechst cell count, imaging. 93,000 tested, 0.17% active;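 active = cell count reduction exceeding the screen mean by over 5 SD, scaled to untreated wells per plate, cut at about 78% in these data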;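 also: cells counted after 24 h of TNF alpha exposure following the 1 h pretreatment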
S1P2 agonist – S1P2 (human) receptor agonism; O95136; S1P2-expressing cell line, agonist reporter read-out; activation, % at 4.5 µM; 97,000 tested, 0.46% active; in the data active = activation above about 16%;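 also: 0% = vehicle low control and 100% = maximal reference agonist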
Active calls of the source: *; . = not tested or not shown. Most compounds without a hit are left out; they make up all but 1.6% or so of the library.

SMILES | E-sel TNF inh | cytoskel mod | VCAM1 TNFa inh | S1P2 blocker | TNFa cytotox | S1P2 agonist
CCN(CC)c1ccc(/C=C/c2nc3ccccc3s2)cc1 | 13 | -2 | 1 | 66* | -15 | 13
Cc1cc(/C=C2/SC(=S)N(c3ccc([N+](=O)[O-])cc3)C2=O)c(C)n1-c1cccnc1 | 3 | . | . | . | . | .
CC(C)CN(C(=O)COC(=O)CCc1c[nH]c2ccccc12)C1CCS(=O)(=O)C1 (stereo unspecified) | -22 | 39* | 29 | 7 | 71 | -3
CCn1nc(NC(=O)c2ccncc2)c2cc3cccc(C)c3nc21 | -9 | -44 | 3 | -11 | 24 | 2
CCOc1cc(C(=O)CSc2nnc(CNc3ccc(Cl)cc3)o2)ccc1NC(=O)CC | 3 | -19 | 24 | 47* | 8 | 10
O=C(N/N=C/C(Br)=C/c1ccccc1)c1n[nH]c2c1CCC2 | . | 13 | 91* | 15 | 71 | 0
Cn1c(-c2c(N)n(CCCc3ccccc3)c3nc4ccccc4nc23)nc2ccccc21 | -11 | 6 | 5 | 75* | -24 | -13
CC(=O)CSc1nsc(SCC(C)=O)c1C#N | -32 | 1 | 21 | -8 | -25 | -2
CCOC(=O)c1cc2c(=O)n3ccccc3nc2n(CC(C)C)c1=NC(=O)c1ccco1 | 9 | -19 | -10 | -58 | 15 | 14
COCCCn1c(=N)c(C(=O)NCC2CCCO2)cc2c(=O)n3cccc(C)c3nc21 (stereo unspecified) | -1 | . | . | . | . | .
O=S(=O)(c1ccc(Cl)c(Cl)c1)c1snnc1-c1ccccc1 | 19 | 5 | 96* | 9 | 48 | -6
CN(C)CCNC(=O)/C(=C/c1ccc(-c2ccc(Cl)cc2)o1)NC(=O)c1ccccc1 | 94* | . | . | . | . | .
Nc1c(C(=O)Nc2nc3ccccc3s2)sc2nc(-c3cccs3)ccc12 | -33 | -36 | 29 | 73* | 46 | -13
COCCCNC(=O)CSc1nc2c(sc3ccccc32)c(=O)n1CCCC(=O)NCC1CCCO1 (stereo unspecified) | 16 | . | . | . | . | .
COc1cccc(COc2cc3ccccc3nc2C)c1 | 48 | 6 | -12 | 57* | -15 | -4
COc1cccc(-c2noc(CCCC(=O)Nc3ccc(C(N)=O)cc3)n2)c1 | 12 | . | . | . | . | .
Cc1nc(NC(=O)c2oc3ccccc3c2C)sc1C(=O)N(C)C | 96* | -12 | -4 | 13 | 0 | -8
Cc1cc(C)c(C#N)c(SCC(=O)c2ccc(Cl)cc2Cl)n1 | 3 | -29 | 13 | 36 | 9 | -2
CCOC(=O)c1c(C)n(C)c2ccc(OCC(O)Cn3nc(C)cc3C)cc12 (stereo unspecified) | 25 | -10 | 4 | -16 | -9 | 58*
CCc1c(C)c(C#N)c2nc3ccccc3n2c1Cl | 67* | . | . | . | . | .
O=C(CSc1nnc(-c2cccs2)n1Cc1ccccc1)NCc1ccc2c(c1)OCO2 | 6 | -4 | 17 | -18 | -42 | -4
CC(/C=N/NC(=O)c1cc(-c2ccncc2)nc2ccccc12)=C\c1ccco1 | 41 | -14 | 87* | -4 | 65 | -4
Cc1c(Cl)cccc1-n1ccnc1SCC(=O)O | . | -31 | 94* | 8 | 78* | -7
CN(C)c1ccc(-c2nc3ccccn3c2/N=C/c2ccc(Br)cc2)cc1 | -3 | . | . | . | . | .
COc1cc(-c2nnc(CSc3nnc4nc(C)cc(C)n34)o2)cc(OC)c1OC | . | 6 | 2 | 9 | -32 | -2
SMILES | E-sel TNF inh | cytoskel mod | VCAM1 TNFa inh | S1P2 blocker | TNFa cytotox | S1P2 agonist
CCCn1c(-c2cc(OC)c(OC)c(OC)c2)nc2nc3ccccc3nc21 | -14 | 22 | 1 | 5 | -3 | 17*
CCc1ccc2c(c1)C1(SC(NC(C)=O)=NN1C(C)=O)C(=O)N2CC (stereo unspecified) | -20 | . | . | . | . | .
Cc1nn(C)c(C)c1CN(C)S(=O)(=O)c1ccc2ccccc2c1 | 10 | -17 | 8 | 50* | 0 | -2
CC1=Nc2ccccc2/C1=C/c1c(N)n2c(S(=O)(=O)C(C)C)nsc2nc1=O | -16 | . | . | . | . | .
O=c1cc(O)n(-c2ccc(F)cc2)c(=S)[nH]1 | 71* | 3 | 6 | 5 | -14 | -1
Brc1ccc2[nH]c3nc(SCCN4CCOCC4)nnc3c2c1 | 5 | 19 | 3 | -23 | -7 | 16*
Cc1sc2ncnc(N3CCN(CCOc4ccc(Cl)cc4)CC3)c2c1C | 13 | . | -20 | 45 | 28 | -4
CCCn1nc([N+](=O)[O-])c(C(C#N)c2nc3ccccc3s2)c(Cl)c1=O (stereo unspecified) | -10 | -25 | 51* | 8 | -13 | -4
COc1ccc(NC(=O)/C(Cl)=C(/Cl)S(=O)(=O)Cc2ccc(C)cc2)cn1 | 72* | -24 | 51* | 90* | 30 | -11
CCCOc1ccc(/C(O)=C2/C(=O)C(=O)N(CCOC)C2c2cccnc2)cc1 (stereo unspecified) | -11 | -26 | 87* | 15 | 80* | -7
O=C(COc1ccccc1-c1ccccc1)N/N=C/c1cccc2ccccc12 | 17 | -31 | 69* | 12 | 55 | -2
CCNc1nc(Oc2ccc(C(=O)OC)cc2)nc(N(C)C)n1 | 3 | -38 | 8 | -11 | 79* | -3
Cc1cc(NCCN2CCCCC2)n2c(nc3ccccc32)c1C#N | 100* | 31 | 19 | 13 | 40 | -4
CCOC(=O)Cc1csc(NC(=O)COc2ccc3ccccc3c2)n1 | 13 | -15 | 13 | 11 | -17 | -3
CCn1c(SCC(=O)Nc2ccc(C)cc2)nnc1-c1ccc(O)cc1 | -6 | -1 | 13 | -9 | -5 | 2
CCc1ccccc1OCC(=O)OCC(=O)c1c(N)n(C)c(=O)n(C)c1=O | -10 | . | . | . | . | .
Cc1ccc(C(CC(=O)O)Nc2nc(N3CCOCC3)nc(N3CCOCC3)n2)cc1 (stereo unspecified) | -14 | . | . | . | . | .
COc1cccc(Nc2nc3ccccc3nc2-n2nc(C)cc2C)c1 | . | -10 | 2 | -48 | 4 | 38*
COc1ccc(Cn2c(CCC(=O)Nc3ccc(C)cc3)nc3cccnc32)cc1 | 1 | 1 | 24 | 6 | -15 | -4
O=C(c1ccc([N+](=O)[O-])cc1)N(Cc1ccc(Br)cc1)N1C(=O)CCCC1=O | 98* | . | 30 | 18 | -20 | -3
CN1N=C(C(=O)Nc2ccc3c(c2)CCC3)CCC1=O | -29 | . | . | . | . | .
O=C(Cc1ccc(-c2ccccc2)cc1)NC1CCCC1 | 13 | . | . | . | . | .
O=S(=O)(C/C(=C/CO)S(=O)(=O)c1ccccc1)c1ccccc1 | 100* | -2 | 86* | 80* | 30 | -8
Nc1ccc(C(=O)OCC(=O)NC2CC2)cc1[N+](=O)[O-] | -17 | . | . | . | . | .
CCC(C)(C)NC(=O)c1ccc2c(c1)S(=O)(=O)c1ccccc1C2=O | 15 | -19 | 15 | -41 | 0 | 23*
CC(C)Cn1c(N)c(C(=O)COC(=O)CC23CC4CC(CC(C4)C2)C3)c(=O)n(C)c1=O | -14 | 18 | -6 | 59* | -27 | -2
CCOC(=O)c1cc2c(=O)n3ccccc3nc2n(CCCOC)c1=NC(=O)c1cccnc1 | 25 | 6 | 27 | -18 | -28 | 22*
Cc1ccc(NC(=O)CCNCc2ccco2)cc1S(=O)(=O)N(C)C | 14 | . | . | . | . | .
O=C(c1ccc([N+](=O)[O-])cc1)N1CCN(Cc2ccccc2[N+](=O)[O-])CC1 | -9 | . | . | . | . | .

High-throughput results (PubChem)
